Reference: the supplement of paper PMC3334620
In all, about 33,000 sequences were measured (“E-score (-0.5 to 0.5)”: median about -0.043, highest 2% from about 0.37 on). The list comes from a sample in which the highest values are over-represented; it also holds similar and randomly drawn sequences.

The sequences below were run against T1, Upc2 (UniProt Q12151) (assay: PBM E-score (8-mer binding enrichment) (E-score (-0.5 to 0.5)); higher = stronger / more preferred TF binding). Details: protein concentration: 200 nM; construct: GST-full length.
T1 sequence: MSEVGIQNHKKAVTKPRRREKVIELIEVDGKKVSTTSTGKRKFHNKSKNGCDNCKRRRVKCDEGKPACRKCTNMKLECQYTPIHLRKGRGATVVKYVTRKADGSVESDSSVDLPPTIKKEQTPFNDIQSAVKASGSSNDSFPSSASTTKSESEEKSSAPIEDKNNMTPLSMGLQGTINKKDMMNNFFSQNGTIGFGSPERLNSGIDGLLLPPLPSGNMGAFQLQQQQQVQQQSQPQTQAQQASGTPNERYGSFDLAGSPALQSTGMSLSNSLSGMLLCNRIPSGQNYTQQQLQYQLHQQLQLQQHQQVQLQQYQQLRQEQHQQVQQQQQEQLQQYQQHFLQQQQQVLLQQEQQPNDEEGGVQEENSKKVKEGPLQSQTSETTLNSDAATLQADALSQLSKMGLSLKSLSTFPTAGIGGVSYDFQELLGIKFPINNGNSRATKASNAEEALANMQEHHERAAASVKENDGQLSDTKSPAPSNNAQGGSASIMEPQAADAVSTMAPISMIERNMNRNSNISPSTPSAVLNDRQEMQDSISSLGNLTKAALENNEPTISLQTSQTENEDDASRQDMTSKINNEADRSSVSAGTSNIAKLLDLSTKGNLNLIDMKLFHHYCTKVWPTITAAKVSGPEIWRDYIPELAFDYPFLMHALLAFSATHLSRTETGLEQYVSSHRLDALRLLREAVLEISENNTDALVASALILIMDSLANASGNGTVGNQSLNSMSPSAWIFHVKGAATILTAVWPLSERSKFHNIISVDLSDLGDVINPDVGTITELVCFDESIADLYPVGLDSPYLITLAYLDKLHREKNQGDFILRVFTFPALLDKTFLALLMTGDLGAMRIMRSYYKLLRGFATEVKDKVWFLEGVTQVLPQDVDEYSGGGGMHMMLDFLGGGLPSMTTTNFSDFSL
Method: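 Universal 'all 10-mer' protein binding microarrays (Agilent AMADID 015681) probed with GST-tagged S. cerevisiae TFs (full-length or DBD) made by in vitro transcription/translation (PURExpress), about 100-200 nM. Bound TF was detected with fluorescent anti-GST. Each ungapped 8-mer (which stands for itself and its reverse complement) is scored by the PBM enrichment score (E-score), a modified Wilcoxon-Mann-Whitney statistic from -0.5 to +0.5, computed with the Universal PBM Analysis Suite. Scale: above 0.35 generally sequence-specific binding.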

Sequence	PBM E-score
GGATCGAC	-0.14
ATCGGTTA	0.333
CTAACCGC	0.0621
CTCTTGCC	-0.16
GCAAGCGA	0.174
AACTCGTA	0.455
CAGATTCC	-0.195
AGGTCGTC	0.0416
GCGTAAAC	0.352
CCAACGAC	0.0191
CGACGATA	0.169
AACTTTGT	-0.172
ACAGGTAA	-0.0299
CATCGTAC	0.454
GCTGAGAC	-0.203
CGTTCGGA	0.265
ACCTCGTC	0.0626
TGTGCGAA	0.0333
CGTTGCTA	0.0827
TCACGACA	-0.138
CACGAAAA	0.134
CTCGTAGA	0.404
AGCGTTCA	-0.0376
CCGTATGA	0.392

Sequence	PBM E-score
ACCGACAT	0.199
ATTCGTCC	0.0624
AGTATATG	0.0175
GAACGATA	0.402
ACGAGAGA	0.343
ACTCGTAG	0.353
AGAGTAAT	-6e-05
CCTCGTAG	0.389
CGCAAACG	0.412
GCTGGACC	-0.0565
TCCGTAAA	0.357
ATTCGATA	0.0034
AGAGCCCG	-0.0194
AACGATAT	0.39
AGCTGCAT	-0.108
ATCGAAGC	-0.00965
ACGAGCGT	0.386
AGTCTATA	0.0445
CATTCACA	-0.114
GTGTATAA	0.138
GTACGCAA	0.247
GTCTCACA	-0.0791
CTCTACGA	0.409
GATACGTA	0.254

Sequence	PBM E-score
ATTTGCGC	0.024
GGAGTGAC	-0.0854
GGGTCGAA	0.0267
CATGGCTC	-0.0993
GAGTATAC	0.315
GGCCAACC	-0.0824
AAAAGGGA	-0.2
AACGAATG	0.416
ATAGAGGC	-0.0461
GAGAACGA	0.36
CCTCCTCC	-0.105
CCGTACTA	0.282
GTTTCGTA	0.446
AACCCAAC	0.00517
CGAAGTAG	0.00964
CAACTGCG	-0.0371
GATCTTAA	0.159
AACGATAC	0.413
ATAGATCC	-0.0535
ACATAGGC	-0.126
CTCCCAAA	-0.0646
ATCGATCC	-0.00332
AACGACCG	0.403
CCTGGGGC	-0.165

Sequence	PBM E-score
CCGGAACA	-0.189
AACGAGTA	0.437
CGGGCCAA	-0.307
ATAGGGAT	-0.0755
AACGAAGT	0.415
AGAGAATG	0.0339
ATAGGCGG	-0.0532
ATTCGTAC	0.452
TATCAGGA	0.0996
CAGAATTA	-0.0215
CATCAGTC	-0.123
GATGGTAC	0.139
ACACGACT	0.194
CGTCGTTC	0.464
GTTTACAA	0.164
ACGAGTTC	0.342
ACGTATAT	0.404
AAACGATC	0.447
ATACGGAG	0.411
CGCTATTC	0.102
AAGGTTCA	-0.145
AATACGCT	0.212
